Reference: PubChem BioAssay (Tox21)
“And” between values parts separate entries of the source, which are not always exact repeats. Identical values can stand only once. Records with an inconclusive call do not appear. More than one record can exist for a structure, and the calls need not agree. The source made the active and inactive calls. The call rests on the fitted dose curve; in most records, active means well fitted curve in the direction sought with a large enough effect in the repeat runs; inconclusive means weak or mixed curves; inactive means no such curve, though single readings can be large; an effect the other way counts as inactive or inconclusive.

How the values were obtained:
[1] = A CellTox Green Cytotoxicity Assay to monitor cytotoxicity in HEK293 cells - 32 hour (AID 1224881); further: nearly all actives have a fitted effect of over 40% in size
Summary of the method: (§1)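 Cytotoxicity was tracked continuously in HEK293 cells by a DNA-binding dye excluded from viable cells. Compounds were transferred in DMSO 5 h after seeding; fluorescence was recorded at intervals up to 40 h.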

[2] = A CellTox Green Cytotoxicity Assay to monitor cytotoxicity in HepG2 cells - 0 hour (AID 1224882); further: nearly all actives have a fitted effect of over 35% in size
Summary of the method: (§2)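 Real-time, homogeneous cytotoxicity readout: dead-cell DNA staining by CellTox Green in HepG2 monolayers, fluorescence measured at timed intervals up to 40 h of continuous compound exposure.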

[3] = A CellTox Green Cytotoxicity Assay to monitor cytotoxicity in HepG2 cells - 32 hour (AID 1224883); further: nearly all actives have a fitted effect of over 50% in size
Summary of the method: as §2

[4] = A CellTox Green Cytotoxicity Assay to monitor cytotoxicity in HEK293 cells - 8 hour (AID 1224884); further: nearly all actives have a fitted effect of over 35% in size
Summary of the method: as §1

[5] = qHTS RealTime-Glo MT Cell Viability Assay in HepG2 cells - 16 hour (AID 1224885); further: nearly all actives have a fitted effect of over 50% in size
Summary of the method: (§3)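 HepG2 cells (600/well) were dispensed with RealTime-Glo reagents, incubated 5 h at 37 °C, then treated with compounds in DMSO for up to 40 h. Nonlytic NanoLuc luminescence reflecting viable cells was read at each stated time point.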

[6] = qHTS RealTime-Glo MT Cell Viability Assay in HEK293 cells - 24 hour (AID 1224886); further: nearly all actives have a fitted effect of over 50% in size
Summary of the method: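 HEK293 cells seeded with NanoLuc/prosubstrate reagent, rested 5 h at 37 C, then dosed and kept at 37 C up to 40 h. Nonlytic real-time luminescence from viable cells read at 0, 8, 16, 24, 32 and 40 h.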

[7] = qHTS RealTime-Glo MT Cell Viability Assay in HEK293 cells - 8 hour (AID 1224887); further: nearly all actives have a fitted effect of over 50% in size
Summary of the method: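 Nonlytic bioluminescent viability monitoring. HEK293 at 600 cells/well with reagent; 5 h settle; compound transfer by pintool; plates held at 37 C and read at set time points.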

[8] = A CellTox Green Cytotoxicity Assay to monitor cytotoxicity in HEK293 cells - 16 hour (AID 1224888); further: nearly all actives have a fitted effect of over 35% in size
Summary of the method: as §1

[9] = qHTS RealTime-Glo MT Cell Viability Assay in HepG2 cells - 0 hour (AID 1224889); further: nearly all actives have a fitted effect of over 50% in size
Summary of the method: as §3

[10] = A CellTox Green Cytotoxicity Assay to monitor cytotoxicity in HepG2 cells - 8 hour (AID 1224890); further: nearly all actives have a fitted effect of over 45% in size
Summary of the method: as §2

Measured: Potency
Potency means the concentration at half of the fitted maximal effect.

CN(C)P(=O)(N(C)C)N(C)C
inactive: [1] | [2] | [3] | [4] | [5] | [6] | [7] | [8] | [9]

S=c1[nH]c2ccccc2[nH]1
inactive: [1] | [2] | [4] | [5] | [6] | [7] | [8]
inactive and 21.9 µM (active): [3]

CCCCSP(=O)(SCCCC)SCCCC
inactive: [1] | [2] | [3] | [4] | [5] | [6] | [7] | [8] | [9]

c1ccc2c(c1)Nc1ccccc1S2
inactive: [1] | [2] | [3] | [4] | [5] | [8] | [9] | [10]
active: [6] 11 µM and 10.7 µM | [7] 13.8 µM and 10.7 µM

CC(C)=CC1C(C(=O)OCc2cccc(Oc3ccccc3)c2)C1(C)C (stereo not drawn)
inactive: [1] | [2] | [3] | [4] | [5] | [6] | [7] | [8]

CCC1(c2ccc(N)cc2)CCC(=O)NC1=O (stereo not drawn)
inactive: [1] | [2] | [3] | [4] | [5] | [6] | [7] | [8]

ClC(Cl)=C(Cl)C(Cl)=C(Cl)Cl
inactive: [1] | [2] | [3] | [4] | [5] | [6] | [7] | [8] | [9] | [10]

Cc1cc(Cl)ccc1N=CN(C)C
inactive: [1] | [2] | [3] | [4] | [5] | [6] | [7] | [8] | [9]

CC(C)(c1ccccc1)c1ccc(O)cc1
inactive: [2] | [5] | [9]
inactive and 43.6 µM (active): [10]
active: [1] 27.3 µM and 24.5 µM | [3] 48.6 µM and 24.5 µM | [4] 8.64 µM and 49 µM | [6] 43.3 µM and 24.5 µM | [7] 48.6 µM and 34.7 µM | [8] 24.3 µM and 43.6 µM

CCC[CH2][Sn]([Cl])([CH2]CCC)[CH2]CCC
active: [1] 618 nM and 776 nM | [3] 1.74 µM and 1.23 µM | [4] 6.18 µM and 7.76 µM | [5] 2.19 µM and 692 nM | [6] 347 nM and 549 nM | [7] 618 nM and 1.23 µM | [8] 3.1 µM and 5.49 µM
inactive: [2] | [9]

CCOC(=O)c1ccccc1N
inactive: [1] | [5] | [6] | [7] | [8]
inactive and 54.9 µM (active): [3]
inactive and 43.6 µM (active): [2] | [4]

CCOS(=O)(=O)OCC
inactive: [1] | [2] | [3] | [4] | [5] | [6] | [7] | [8]

O=C1Nc2ccc(Cl)cc2C(c2ccccc2)=NC1O (stereo not drawn)
inactive: [1] | [2] | [3] | [4] | [5] | [6] | [7] | [8] | [9]

CC1(C)C(C(=O)OC(C#N)c2cccc(Oc3ccccc3)c2)C1(C)C (stereo not drawn)
inactive: [1] | [2] | [3] | [4] | [5] | [6] | [7] | [8] | [9]

N#Cc1c(Cl)c(Cl)c(Cl)c(C#N)c1Cl
active: [1] 7.61 µM and 6.16 µM | [3] 21.5 µM and 3.47 µM | [4] 7.76 µM | [5] 21.5 µM and 6.16 µM | [6] 2.15 µM and 1.23 µM | [7] 12.1 µM and 17.4 µM | [8] 12.1 µM and 8.71 µM
inactive: [2]

C=CC(=O)OCC(CC)(COC(=O)C=C)COC(=O)C=C
inactive: [2] | [4] | [8] | [9] | [10]
active: [1] 5.64 µM and 11 µM | [3] 14.2 µM | [5] 25.2 µM and 13.8 µM | [6] 4 µM and 11 µM | [7] 28.3 µM and 21.9 µM

ClC(Cl)(Cl)Br
inactive: [1] | [2] | [3] | [4] | [5] | [6] | [7] | [8]

CN(C)c1ccccc1
inactive: [1] | [2] | [3] | [4] | [5] | [6] | [7] | [8] | [9] | [10]

CCNCC
inactive: [1] | [2] | [3] | [4] | [5] | [6] | [7] | [8] | [9] | [10]

CCN(CC)C(=O)C(C)Oc1cccc2ccccc12 (stereo not drawn)
active: [9] 43.6 µM
inactive: [1] | [2] | [3] | [4] | [5] | [6] | [7] | [8] | [10]

ClCC(Cl)CCl
inactive: [1] | [2] | [3] | [4] | [5] | [6] | [7] | [8] | [9] | [10]

CC(O)CN(CC(C)O)CC(C)O (stereo not drawn)
inactive: [1] | [2] | [3] | [4] | [5] | [6] | [7] | [8]

CC(C)(O)C#N
inactive: [1] | [2] | [3] | [4] | [5] | [6] | [7] | [8] | [9] | [10]

Cc1ccc([N+](=O)[O-])cc1
inactive: [1] | [2] | [3] | [4] | [5] | [6] | [7] | [8] | [9] | [10]

Nc1ncn[nH]1
inactive: [1] | [2] | [3] | [4] | [5] | [6] | [7] | [8] | [9] | [10]

CC(C)=CC1C(C(=O)OCN2C(=O)C3=C(CCCC3)C2=O)C1(C)C (stereo not drawn)
inactive: [1] | [2] | [3] | [4] | [5] | [6] | [7] | [8] | [9] | [10]

CC(C)Nc1nc(Cl)nc(NC(C)C)n1
inactive: [1] | [2] | [3] | [4] | [5] | [6] | [7] | [8] | [9]

CCC[CH2][Sn]([Cl])([Cl])[CH2]CCC
inactive: [2] | [9]
inactive and 49 µM (active): [4]
active: [1] 442 nM and 1.38 µM | [3] 351 nM and 490 nM | [5] 701 nM and 616 nM | [6] 111 nM and 138 nM | [7] 111 nM | [8] 786 nM and 24.5 µM

Brc1ccc(Br)cc1
inactive: [1] | [2] | [3] | [4] | [5] | [6] | [7] | [8] | [9]

O=C1CCCO1
inactive: [1] | [2] | [3] | [4] | [5] | [6] | [7] | [8] | [9]

CC[n+]1c(-c2ccccc2)c2cc(N)ccc2c2ccc(N)cc21
active: [6] 6.89 µM and 9.52 µM | [7] 34500 nM
inactive: [1] | [2] | [3] | [4] | [5] | [8] | [9]

N#CC(c1ccccc1)c1ccccc1
inactive: [1] | [2] | [3] | [4] | [5] | [6] | [7] | [8] | [9] | [10]

COP(=S)(OC)Oc1ccc(S(=O)(=O)N(C)C)cc1
inactive: [1] | [2] | [3] | [4] | [5] | [6] | [7] | [8] | [9] | [10]

C[N+](C)(C)C
inactive: [1] | [2] | [3] | [4] | [5] | [6] | [7] | [8] | [9] | [10]

COP(=O)(NC(C)=O)SC (stereo not drawn)
inactive: [1] | [2] | [3] | [4] | [5] | [6] | [7] | [8] | [9] | [10]

[CH3][Sn]([Cl])([Cl])[Cl]
inactive: [1] | [2] | [3] | [4] | [5] | [6] | [7] | [8] | [9] | [10]

O=NN(c1ccccc1)c1ccccc1
inactive: [1] | [2] | [3] | [4] | [5] | [6] | [7] | [8]

NC(=O)CN1CCCC1=O
inactive: [1] | [2] | [3] | [4] | [5] | [7] | [8]

N#Cc1cccnc1
inactive: [1] | [2] | [3] | [4] | [5] | [6] | [7] | [8] | [10]

CC1=C(C(=O)Nc2ccccc2)SCCO1
inactive: [1] | [2] | [3] | [4] | [5] | [7] | [8]

CCC/C=N/O
inactive: [1] | [2] | [3] | [4] | [5] | [6] | [7] | [8] | [10]
